Activity calls are given as the source filed them. How the source made its calls: active means hit-call score of the fitted dose curve at least 0.9, where 1 is the maximum; inactive means score below 0.9.
Key:
Settings in all cases: mRNA level, 48 h; actives raise or lower the signal
[1] = read-out: Pro-epidermal growth factor (Homo sapiens) (UniProt P01133); assay: LTEA_HepaRG_EGF: Life Technologies and Expression Analysis (LTEA) Assay for Epidermal growth factor (EGF) using HepaRG (AID 2283489)
Procedure, shortened: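 HepaRG, 48 h dosing, 100 uM top, half-log x8, 0.5% DMSO. Readout: TaqMan qRT-PCR (Fluidigm array), housekeeping-normalized. Gain or loss of signal fit vs DMSO.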

[2] = read-out: Early growth response protein 1 (EGR1) transcription factor, EGR1 (gene 1958); assay: LTEA_HepaRG_EGR1: Life Technologies and Expression Analysis (LTEA) Assay for Early growth response protein 1 (EGR1) transcription factor using HepaRG (AID 2283490)
Procedure, shortened: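 Differentiated HepaRG cells in serum-free induction medium exposed 48 hours, duplicate, to 8 half-log concentrations up to 100 uM in 0.5% DMSO. EGR1 mRNA measured by TaqMan qRT-PCR, normalized to ACTB, GAPDH, POLR2A; bidirectional fit versus DMSO.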

[3] = read-out: Ezrin (EZR), EZR (gene 7430); assay: LTEA_HepaRG_EZR: Life Technologies and Expression Analysis (LTEA) Assay for Ezrin (EZR) using HepaRG (AID 2283491)
Procedure, shortened: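 EZR transcript levels came from Fluidigm qRT-PCR and were normalized to three housekeeping genes after 48 h chemical exposure of HepaRG cells. Dosing used an 8-point half-log series with a 100 uM top concentration in 0.5% DMSO, tested in duplicate; both directions were fitted versus vehicle.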

[4] = read-out: Cytochrome P450 3A7 (Homo sapiens) (UniProt P24462); assay: LTEA_HepaRG_CYP3A7: Life Technologies and Expression Analysis (LTEA) Assay for CYP3A7 using HepaRG (AID 2283492)
Procedure, shortened: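 Human HepaRG liver cells, 48 h post-plating, switched to serum-free induction medium and exposed in duplicate for 48 h. Dosing: 100 uM top, half-log dilutions, 8 points, 0.5% DMSO vehicle. Read-out: CYP3A7 mRNA, gain or loss fitted against DMSO baseline.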

CYP3A5 (gene 1577) = assay: LTEA_HepaRG_CYP3A5: Life Technologies and Expression Analysis (LTEA) Assay for CYP3A5 using HepaRG (AID 2283493)
Procedure, shortened: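 HepaRG plated 48 h, switched to serum-free induction medium, chemicals added 48 h (max 100 uM, half-log, 0.5% DMSO). RNA isolated; CYP3A5 by TaqMan qRT-PCR. Gain/loss vs DMSO.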

[5] = read-out: Fatty Acid-Binding Protein 1 (FABP1), FABP1 (gene 2168); assay: LTEA_HepaRG_FABP1: Life Technologies and Expression Analysis (LTEA) Assay for Fatty Acid-Binding Protein 1 (FABP1) using HepaRG (AID 2283494)
Procedure, shortened: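 Differentiated human HepaRG cells exposed 48 h in serum-free induction medium to eight half-log concentrations up to 100 uM (0.5% DMSO), duplicate. FABP1 mRNA by qRT-PCR, normalised to ACTB, GAPDH, POLR2A; bidirectional fitting against DMSO.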

[6] = read-out: Cytochrome P450 7A1 (Homo sapiens) (UniProt P22680); assay: LTEA_HepaRG_CYP7A1: Life Technologies and Expression Analysis (LTEA) Assay for Cytochrome P450 7A1 (CYP7A1) using HepaRG (AID 2283496)
Procedure, shortened: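 HepaRG cells plated 48 h, then switched to serum-free induction medium and exposed in duplicate for 48 h to 8-point half-log series from 100 uM in 0.5% DMSO. CYP7A1 mRNA by qRT-PCR (TaqMan), normalized to ACTB/GAPDH/POLR2A; bidirectional fit versus DMSO.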

[7] = read-out: Glutathione S-Transferase (GSTA2), GSTA2 (gene 2939); assay: LTEA_HepaRG_GSTA2: Life Technologies and Expression Analysis (LTEA) Assay for Glutathione S-Transferase (GSTA2) using HepaRG (AID 2283497)
Procedure, shortened: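 Differentiated human HepaRG cells were exposed in duplicate for 48 h in serum-free induction medium, 8 points from 100 uM top in half-log steps, 0.5% DMSO. GSTA2 mRNA was measured by TaqMan qRT-PCR, normalized to ACTB, GAPDH and POLR2A; bidirectional fit versus DMSO.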

[8] = read-out: growth arrest and DNA damage 45 (GADD45G), GADD45G (gene 10912); assay: LTEA_HepaRG_GADD45G: Life Technologies and Expression Analysis (LTEA) Assay for growth arrest and DNA damage 45 (GADD45G) using HepaRG (AID 2283499)
Procedure, shortened: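 Gain or loss of GADD45G mRNA, quantified by TaqMan qRT-PCR against three housekeeping genes, is fitted in both directions relative to 0.5% DMSO. Human HepaRG cultures receive test chemical for 48 h at up to 100 uM.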

[9] = read-out: Glutamate-cysteine ligase regulatory (GCLM), GCLM (gene 2730); assay: LTEA_HepaRG_GCLM: Life Technologies and Expression Analysis (LTEA) Assay for Glutamate-cysteine ligase regulatory (GCLM) using HepaRG (AID 2283500)
Procedure, shortened: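 Cells were plated, cultured 48 h, switched to serum-free induction medium, then dosed in duplicate for 48 h at eight half-log concentrations up to 100 uM. RNA was then profiled by qRT-PCR; gain or loss versus DMSO was fitted.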

[10] = read-out: Heat shock 70 kDa protein 1 (HSPA1A), gene 3303; assay: LTEA_HepaRG_HSPA1A: Life Technologies and Expression Analysis (LTEA) Assay for Heat shock 70 kDa protein 1 (HSPA1A) using HepaRG (AID 2283502)
Procedure, shortened: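 Readout is HSPA1A transcript level by microfluidic qRT-PCR, normalized to three housekeeping genes and analysed for gain or loss of signal relative to 0.5% DMSO. Human HepaRG cultures received test chemicals for 48 h at up to 100 uM.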

[11] = read-out: Hypoxia-inducible factor 1-alpha (Homo sapiens) (UniProt Q16665); assay: LTEA_HepaRG_HIF1A: Life Technologies and Expression Analysis (LTEA) Assay for Hypoxia-inducible factor 1 (HIF1A) Trancription factor using HepaRG (AID 2283503)
Procedure, shortened: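 Differentiated HepaRG cells in serum-free induction medium exposed 48 h, in duplicate, to 8-point half-log series from 100 uM in 0.5% DMSO. HIF1A mRNA measured by TaqMan qRT-PCR, normalized to ACTB/GAPDH/POLR2A, fitted bidirectionally versus DMSO.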

[12] = read-out: 3-Hydroxy-3-Methylglutaryl-CoA Synthase 2 (HMGCS2), HMGCS2 (gene 3158); assay: LTEA_HepaRG_HMGCS2: Life Technologies and Expression Analysis (LTEA) Assay for 3-Hydroxy-3-Methylglutaryl-CoA Synthase 2 (HMGCS2) using HepaRG (AID 2283504)
Procedure, shortened: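 HepaRG, plated 48 h then switched to serum-free induction media; cmpd 8-pt, max 100 uM, 1/2-log, 0.5% DMSO, n=2, 48 h. HMGCS2 mRNA by Fluidigm TaqMan qRT-PCR, ACTB/GAPDH/POLR2A norm; bidirectional fit vs DMSO.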

HGF (gene 3082) = assay: LTEA_HepaRG_HGF: Life Technologies and Expression Analysis (LTEA) Assay for Hepatocyte Growth Facto (HGF) using HepaRG (AID 2283505)
Procedure, shortened: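 Read-out is HGF transcript level by qRT-PCR, normalized to three housekeeping genes, fitted bidirectionally against 0.5% DMSO vehicle. Human HepaRG cells received test chemicals for 48 h at up to 100 uM.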

[13] = read-out: Insulin Like Growth Factor 1 (IGF1), IGF1 (gene 3479); assay: LTEA_HepaRG_IGF1: Life Technologies and Expression Analysis (LTEA) Assay for Insulin Like Growth Factor 1 (IGF1) using HepaRG (AID 2283506)
Procedure, shortened: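 HepaRG, plated 48 h, then switched to serum-free induction media; test chemical 8-pt half-log from 100 uM (0.5% DMSO), duplicate, 48 h. Lysis in RLT, TaqMan qRT-PCR, norm. ACTB/GAPDH/POLR2A. Bidirectional fit vs DMSO.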

[14] = read-out: Intercellular Adhesion Molecule 1 (ICAM1), ICAM1 (gene 3383); assay: LTEA_HepaRG_ICAM1: Life Technologies and Expression Analysis (LTEA) Assay for Intercellular Adhesion Molecule 1 (ICAM1) using HepaRG (AID 2283507)
Procedure, shortened: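 Readout is qRT-PCR mRNA level, normalized to three housekeeping genes and fitted bidirectionally against 0.5% DMSO vehicle. Human HepaRG cultures received compound for 48 h, top concentration 100 uM with half-log dilutions.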

[15] = read-out: Insulin-like growth factor-binding protein 1 (IGFBP1), IGFBP1 (gene 3484); assay: LTEA_HepaRG_IGFBP1: Life Technologies and Expression Analysis (LTEA) Assay for Insulin-like growth factor-binding protein 1 (IGFBP1) using HepaRG (AID 2283508)
Procedure, shortened: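 Thawed HepaRG cells are plated for 48 h, switched to serum-free induction medium, then dosed in duplicate for another 48 h (100 uM top, half-log steps). Lysates in RLT go to qRT-PCR, and gain or loss of signal is fitted relative to vehicle.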

[16] = read-out: Glutamate-cysteine ligase catalytic (GCLC), GCLC (gene 2729); assay: LTEA_HepaRG_GCLC: Life Technologies and Expression Analysis (LTEA) Assay for Glutamate-cysteine ligase catalytic (GCLC) using HepaRG (AID 2283498)
Procedure, shortened: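 Differentiated HepaRG cells exposed 48 h in serum-free induction medium, eight-point half-log series topping at 100 uM in 0.5% DMSO, duplicates. GCLC mRNA by qRT-PCR normalized to ACTB, GAPDH and POLR2A, fitted bidirectionally versus DMSO.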

[17] = read-out: Cytochrome P450 4A22 (Homo sapiens) (UniProt Q5TCH4); assay: LTEA_HepaRG_CYP4A22: Life Technologies and Expression Analysis (LTEA) Assay for Cytochrome P450 4A22 (CYP4A22) using HepaRG (AID 2283495)
Procedure, shortened: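 Readout is CYP4A22 transcript induction or loss, quantified by qRT-PCR and normalized to ACTB, GAPDH and POLR2A. Human HepaRG cells receive test chemicals for 48 h at eight half-log concentrations from 100 uM in 0.5% DMSO.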

[18] = read-out: Glutathione S-transferase M3 (GSTM3), GSTM3 (gene 2947); assay: LTEA_HepaRG_GSTM3: Life Technologies and Expression Analysis (LTEA) Assay for Glutathione S-transferase M3 (GSTM3) using HepaRG (AID 2283501)
Procedure, shortened: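 HepaRG, plated 48 h, then serum-free induction medium; test chemical 48 h, duplicate; 100 uM top, half-log x8, 0.5% DMSO. Read-out: GSTM3 mRNA (TaqMan qRT-PCR, Fluidigm array). Bidirectional fit vs DMSO.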

Measured: AC50

Hypoxia-inducible factor 1-alpha (Homo sapiens), sequence (Q16665 whole entry, looked up): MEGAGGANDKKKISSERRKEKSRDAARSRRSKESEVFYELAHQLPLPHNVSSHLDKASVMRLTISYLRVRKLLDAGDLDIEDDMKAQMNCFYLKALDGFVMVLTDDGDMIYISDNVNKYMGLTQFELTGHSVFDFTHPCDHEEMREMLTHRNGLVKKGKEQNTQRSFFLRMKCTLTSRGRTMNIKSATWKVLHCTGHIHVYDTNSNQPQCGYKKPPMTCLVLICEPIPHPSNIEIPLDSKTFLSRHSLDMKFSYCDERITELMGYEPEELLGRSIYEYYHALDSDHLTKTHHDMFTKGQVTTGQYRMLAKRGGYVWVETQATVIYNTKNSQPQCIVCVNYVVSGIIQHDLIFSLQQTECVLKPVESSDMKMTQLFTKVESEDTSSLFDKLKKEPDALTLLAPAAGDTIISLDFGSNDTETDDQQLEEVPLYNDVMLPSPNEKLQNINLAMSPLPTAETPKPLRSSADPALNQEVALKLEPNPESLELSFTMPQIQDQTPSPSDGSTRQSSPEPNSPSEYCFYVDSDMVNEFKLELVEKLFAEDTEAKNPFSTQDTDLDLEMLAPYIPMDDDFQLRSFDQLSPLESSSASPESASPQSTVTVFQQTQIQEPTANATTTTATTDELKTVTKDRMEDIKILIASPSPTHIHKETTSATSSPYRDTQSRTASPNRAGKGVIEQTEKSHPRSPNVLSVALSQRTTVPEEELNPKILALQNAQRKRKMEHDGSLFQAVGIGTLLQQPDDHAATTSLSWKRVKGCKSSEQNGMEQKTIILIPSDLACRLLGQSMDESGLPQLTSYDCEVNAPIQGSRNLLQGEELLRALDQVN
Cytochrome P450 3A7 (Homo sapiens), sequence (P24462 whole entry, looked up): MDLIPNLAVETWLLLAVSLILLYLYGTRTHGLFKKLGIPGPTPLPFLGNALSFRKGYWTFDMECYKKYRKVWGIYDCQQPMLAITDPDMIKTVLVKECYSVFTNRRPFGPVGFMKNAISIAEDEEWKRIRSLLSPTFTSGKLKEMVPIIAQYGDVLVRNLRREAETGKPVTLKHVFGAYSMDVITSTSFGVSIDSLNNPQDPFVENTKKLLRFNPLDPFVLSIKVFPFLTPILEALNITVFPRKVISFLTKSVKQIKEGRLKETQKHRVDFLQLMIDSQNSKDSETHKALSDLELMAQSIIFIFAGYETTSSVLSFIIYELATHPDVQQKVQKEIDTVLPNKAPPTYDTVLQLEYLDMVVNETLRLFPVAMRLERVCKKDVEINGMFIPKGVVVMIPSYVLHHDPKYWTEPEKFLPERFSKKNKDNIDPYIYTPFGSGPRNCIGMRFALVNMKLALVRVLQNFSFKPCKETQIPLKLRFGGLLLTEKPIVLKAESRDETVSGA

Clc1nc(Cl)nc(Nc2ccccc2Cl)n1
not listed: [16] | [17] | [18]
inactive: all other assays above

CCOP(=O)(OCC)Oc1nc(Cl)c(Cl)cc1Cl
active: [2] 83.4 µM | [4] 92.1 µM | [5] 82.6 µM | [6] 83.8 µM | [7] 75.5 µM | [16] 84.1 µM | [11] 49.8 µM | [12] 84.8 µM
not listed: [8] | [9] | [17] | [18]
inactive: all other assays above

Clc1cccc(C(Cl)(Cl)Cl)n1
not listed: [9] | [17] | [18]
inactive: all other assays above

CCOc1nc(C(Cl)(Cl)Cl)ns1
active: [2] 1.12 µM | [4] 2.43 µM | HGF (gene 3082) 1.21 µM | [13] 0.965 µM | [14] 1.38 µM | [15] 1.01 µM
inactive: [3] | CYP3A5 (gene 1577) | [5] | [7] | [8] | [10] | [11] | [12]

CC1(C)CCC(=Cc2ccc(Cl)cc2)C1(O)Cn1cncn1 (stereo unspecified)
active: [5] 4.41 µM | [17] 14.6 µM | [6] 4.96 µM | [13] 25 µM
not listed: [4] | [18]
inactive: all other assays above

COP(=S)(OC)Oc1ccc([N+](=O)[O-])c(C)c1
not listed: [9] | [16] | [17]
inactive: all other assays above

CCOc1nc(F)cc2nc(S(=O)(=O)Nc3c(Cl)cccc3Cl)nn12
active: [4] 9.92 µM | [6] 36.7 µM | [13] 14.4 µM | [15] 50 µM
not listed: [9] | [16] | [17] | [18]
inactive: all other assays above

COC(=O)NS(=O)(=O)c1ccc(N)cc1
not listed: [9] | [16] | [17] | [18]
inactive: all other assays above
